Screening results from PubChem.
Hits are enriched below; roughly 2.4% of the tested compounds scored in any of these assays.
D2 antagonist – antagonizes the human D2 dopamine receptor; P14416; HEK293 TREx D2 cells, calcium flux, dopamine EC80; inhibition, % at 10 µM; 2% of 340,000 active; AID 485344; in the data active = inhibition above about 30%; inactive = below that, where a call was filed; also: 0% is about no effect
Target sequence (P14416 whole entry, looked up): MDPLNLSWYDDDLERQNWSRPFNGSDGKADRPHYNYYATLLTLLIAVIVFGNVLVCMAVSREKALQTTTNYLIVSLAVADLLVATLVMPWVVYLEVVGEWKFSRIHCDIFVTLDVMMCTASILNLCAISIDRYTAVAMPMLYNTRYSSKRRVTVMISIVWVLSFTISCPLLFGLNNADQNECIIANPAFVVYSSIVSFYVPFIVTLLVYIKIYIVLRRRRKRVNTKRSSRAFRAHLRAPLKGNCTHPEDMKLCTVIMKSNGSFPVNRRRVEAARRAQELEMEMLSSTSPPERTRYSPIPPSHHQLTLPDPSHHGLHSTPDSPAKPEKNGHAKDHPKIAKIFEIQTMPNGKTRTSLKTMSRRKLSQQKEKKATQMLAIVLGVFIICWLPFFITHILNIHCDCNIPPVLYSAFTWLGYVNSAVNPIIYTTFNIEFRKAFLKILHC
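HEK293 T-REx D2 cells, tet-induced, calcium dye no-wash. Cpd pintool add, 180 s kinetic, then EC80 DA, 180 s kinetic. Ca flux read.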
D2 PAM-1 – human D2 receptor positive allosteric modulation; DiscoveRx D2 beta-arrestin cells, luminescence, 90 min; 100% = 57 uM dopamine signal; potentiation, % (no concentration beside the values); 0.23% of 360,000 active; AID 624464; in the data active = potentiation above about 50%; inconclusive = mostly about 30% to 49%
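D2 cells co-treated with compound plus 50 nM dopamine (EC20) for 90 min at 37 deg C to detect potentiation. Beta-arrestin recruitment was read as enzyme-fragment luminescence after 1 h at ambient temperature. Full response was set by 57 uM dopamine.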
D2 PAM-2 – positively modulates the human D2 dopamine receptor allosterically. P14416. HEK293 T-REx D2, calcium flux, EC20 dopamine potentiation. potentiation, % at 10 µM. 0.34% of 340,000 active. AID 485347;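 active = potentiation over 3 SD above the plate norm, cut at about 30% in these data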; also: 0% is about no effect
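Potentiation of an EC20 dopamine calcium response is measured in a force-coupled, tetracycline-inducible Hek293 Trex D2 line. Compound-only kinetic reads over 180 s flag agonists before dopamine addition.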
D2 ag-1 – activates the human D2 dopamine receptor; P14416; DiscoveRx PathHunter D2 beta-arrestin, luminescence, 90 min; 100% = 57 uM dopamine signal; activation, % (concentration not given with the values); 0.084% of 360,000 active; in the data active = activation above about 40%; inconclusive = between about 15% and that limit
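Agonist mode: compounds alone added to overnight-plated D2 PathHunter cells for 90 min at 37 C, with 57 uM final dopamine (EC100) defining full response. Beta-arrestin recruitment detected by chemiluminescent reagent, read after 1 h at ambient temperature.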
D2 ag-2 – agonists of human D2 dopamine receptor; P14416; HEK293 T-REx D2 cells, calcium flux agonist mode; activation, % at 2 µM; 0.53% of 340,000 active;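 active = activation over 3 SD above normal in the single-dose calcium agonist read, cut at about 30% in these data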; also: 0% is about no effect
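Tetracycline-induced HEK293 Trex cells with D2 receptor force-coupled to calcium signaling, plated overnight at 30 C and loaded with no-wash calcium dye. Calcium flux read kinetically for 180 s after compound addition; responses flag agonists.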
D3 ag – confirmation of human D3 dopamine receptor agonists, beta-arrestin | shares compounds with D2 ag-2 | DiscoveRx D3 beta-arrestin cells, luminescence, 90 min | Potency, µM (highest dose often 76.9 µM), without a hit: top-dose activation, usual class: activators | 4% of 2,300 active;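 also: potency is read from the fitted curve at half-maximal effect; 100% = dopamine control response; nearly all actives have a fitted effect of over 70% in size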
D2 ag-3 – counter-screen for D3 agonists: human D2 dopamine receptor agonism; shares compounds with D2 ag-2; DiscoveRx PathHunter D2 beta-arrestin, luminescence, 90 min; response scale: percent relative to full dopamine signal; Potency, µM (titrated, usually from 76.9 µM), inactives show at the highest dose activation, hits mostly activators; 5.9% of 2,300 active; AID 720507; also: potency is read from the fitted curve at half-maximal effect; % of control where 0% means no effect; nearly all actives have a fitted effect of over 70% in size
Active calls of the source: *; ? = inconclusive; . = no result given. Unless noted, calls follow the shape of the dose curve; as a rule, active = well fitted activation curve with a large enough effect; inconclusive = small, poorly fitted or top-dose-only effect; inactive = flat fitted curve, though single readings scatter.

SMILES | D2 antagonist | D2 PAM-1 | D2 PAM-2 | D2 ag-1 | D2 ag-2 | D3 ag | D2 ag-3
CCOc1ccc(-c2nc(SCC(=O)Nc3cc(F)ccc3F)n3[nH]c(=O)cc3n2)cc1 | . | . | 2 | . | . | . | .
CC(NC(=O)CCC(=O)N1CCCCCC1)c1ccccc1 (stereo unspecified) | 10 | 3 | -23 | 0 | 44* | -1% | -2%
CC(C)(C)OC(=O)N1CCC(CNC(=O)c2ccc(F)cc2F)CC1 | -3 | 0 | 2 | 3 | 0 | . | .
COC(=O)c1c(C)nn(-c2ccc(F)cc2)c1-n1cccc1 | . | . | -3 | . | 11 | . | .
COc1cccc(/C=C/C(=O)OCC(=O)Nc2ccc(Cl)c(S(=O)(=O)N(C)C)c2)c1 | -15 | 0 | 4 | -3 | 2 | . | .
O=C(NCCN1CCN(c2ccccc2)CC1)c1cccc(Cl)c1 | 70* | -6 | -26 | -2 | 46* | ? | 12%
CCOC(=O)[C@H]1[C@H]2COc3ccc(Br)cc3[C@@H]2N2C(=O)CN(Cc3ccco3)C(=O)[C@@]12C | -7 | 2 | 12 | 2 | 1 | -4% | -3%
Cn1nnnc1Sc1ncnc2scc(-c3cccs3)c12 | -6 | . | 31* | . | 0 | -1% | -2%
CC(C)(C)NC(=O)c1cc2c(ccc3ccccc32)oc1=O | . | 1 | . | 12 | . | ? | 9%
Cc1cc(Br)ccc1NC(=O)CN(C)C(=O)c1ccc(-n2cncn2)c([N+](=O)[O-])c1 | -27 | -5 | -1 | 4 | -1 | -1% | 1%
N/C(=N\OC(=O)c1ccc(Cl)cc1Cl)c1ccccc1 | 15 | ? | -1 | ? | -1 | . | .
O=C(COc1ccccc1)NCCS(=O)(=O)N1CCN(c2ccccc2)CC1 | 77* | 2 | 5 | ? | 28 | 18% | ?
CCOC(=O)C1CCN(CC(O)COc2ccc(C(C)=O)cc2)CC1 (stereo unspecified) | 31* | 7 | -15 | -7 | 41* | 4% | 17%
c1ccc(-c2ccc(CN3CCN(c4ncccn4)CC3)cc2)cc1 | 118* | 29 | -32 | ? | 79* | ? | ?
Cc1cccc(C(=O)NC(=S)NNC(=O)Cc2ccccc2)c1 | 7 | 18 | -3 | -7 | 37* | -9% | -9%
CN(C)c1ccc(/C=N/NC(=O)CNC(=O)c2ccc3c(c2)OCCO3)cc1 | 10 | -6 | -1 | -3 | 0 | . | .
COCCCN1CC23C=CC(O2)C(C(=O)O)C3C1=O (stereo unspecified) | -15 | -4 | 10 | -2 | 0 | . | .
O=C(Nc1ccnn1C1CCN(Cc2cccnc2)CC1)c1ccccc1Cl | -7 | 7 | 5 | -3 | 0 | . | .
O=C(Cn1nc2c(cc1=O)CCCC2)Nc1ccccc1C(F)(F)F | . | . | 4 | . | -1 | . | .
Nc1cc(=O)nc(SCC(=O)N2CCN(c3ccccc3)CC2)n1-c1ccc(F)cc1 | -19 | -6 | -5 | 0 | 28 | -21% | -1%
CCc1ccc(OCC(O)CN2CCN(c3ccccn3)CC2)cc1 (stereo unspecified) | -4 | 6 | -36 | ? | 80* | ? | ?
Cc1cc(=O)oc2cc(OCC(O)CN3CCc4ccccc4C3)ccc12 (stereo unspecified) | . | -32 | . | 3 | . | -4% | 5%
Cc1ccc2c(=O)c(C(=O)c3ccccc3)cn(CC(=O)Nc3ccc4c(c3)OCCO4)c2n1 | . | . | -11 | . | . | . | .
OCCN(Cc1ccccc1)Cc1ccccc1O | -6 | -5 | -8 | 0 | 1 | . | .
Cc1ccc(C)c2[nH]c(=O)c(CN(CC3CCCO3)C(=S)NCc3ccco3)cc12 (stereo unspecified) | 6 | 1 | 2 | 1 | -1 | . | .
SMILES | D2 antagonist | D2 PAM-1 | D2 PAM-2 | D2 ag-1 | D2 ag-2 | D3 ag | D2 ag-3
O=C(COC(=O)c1ccc(O)cc1)NCc1ccc2c(c1)OCO2 | -11 | 1 | 1 | 6 | 1 | . | .
COc1ccc(CCC(=O)OCC(=O)N2CCN(S(=O)(=O)c3ccc(C)cc3C)CC2)cc1 | 16 | -35 | 6 | -7 | 0 | 2% | -1%
COc1ccc2cc(C=O)n(C)c2c1 | -1 | 1 | 1 | -4 | 0 | 2% | -5%
CCCCn1c(N)c(N(CCOC)C(=O)Cn2c(=O)cnc3ccccc32)c(=O)[nH]c1=O | -7 | -6 | 0 | 8 | 1 | -4% | -3%
CC1=CC(c2ccc(Cl)cc2)n2nc(NS(=O)(=O)c3ccc(C)cc3)nc2N1 (stereo unspecified) | -8 | 0 | -3 | 0 | 0 | . | .
COc1ccccc1C1(O)CCN(CC(=O)Nc2nc(-c3ccccc3)cs2)CC1 | -3 | -14 | -16 | 2 | 32* | 1% | 20%
COC(=O)CCN(C(=O)C1C2CC3CC(C2)CC1C3)c1ccccn1 (stereo unspecified) | 14 | 0 | -7 | ? | 41* | 1% | ?
OC(COc1cccc2ccccc12)CN1CCN(c2ccccc2)CC1 (stereo unspecified) | 65* | 0 | -23 | 6 | 56* | ? | 23%
COc1ccc(/C(N)=N/OC(=O)c2cccs2)cc1 | 2 | 7 | 3 | 9 | 1 | . | .
CCCSc1nc2c(c(=O)[nH]1)C(c1ccc(O)c(OCC)c1)CC(=O)N2 (stereo unspecified) | . | . | 8 | . | -2 | . | .
Cc1[nH]n(-c2ccc(F)cc2)c(=O)c1/C=N/c1sc2c(c1C#N)CCCC2 | 11 | -13 | -13 | 5 | 53* | ? | 15%
O=C(NC1CCCC1)C1CCC(CNS(=O)(=O)c2ccc(F)cc2)CC1 (stereo unspecified) | 15 | -2 | 7 | -2 | -1 | -9% | 0%
COc1ccc(C2CC(=O)NC(NC(=O)c3ccc(Br)cc3)=N2)c(OC)c1OC (stereo unspecified) | . | . | 4 | . | . | . | .
Cc1cccc(C(=O)NCc2cn3cccc(C)c3n2)c1 | . | . | 1 | . | . | . | .
Oc1ccc(CNCC2COc3ccccc3O2)cc1 (stereo unspecified) | 185* | -28 | -28 | 11 | 68* | -4% | 19%
CC1=NN(C(N)=S)C(=O)C1N=Nc1ccccc1C(=O)O (stereo unspecified) | . | -5 | . | -1 | . | 1% | -3%
Nc1nonc1-n1nnc(C(=O)N/N=C/c2ccc(Br)cc2)c1-c1ccc2c(c1)OCO2 | 41* | 3 | 18 | -5 | 12 | 4% | 7%
Cc1sc2nc(CSCC(=O)Nc3ccc(C(F)(F)F)cc3)[nH]c(=O)c2c1C | -17 | 0 | 3 | 2 | 1 | -6% | -2%
CN1CCc2c(sc(/N=C/c3cc(Cl)ccc3O)c2C#N)C1 | 83* | 26 | -36 | 52* | 88* | -11% | 10%
